# Experimental data as given in PMC4336329 (PLoS ONE, 2015).
# The whole screen tested about 310,000 compounds, of which about 2,200 (0.71%) showed an effect of 50% or more. The effect is printed as a negative number. The full list was thinned out, with strong results kept by preference.
# Target: human ether-à-go-go-related gene (hERG) potassium channel (human, UniProt Q12809)
# Test: primary screen, population patch clamp on CHO cells stably expressing hERG; higher = less effect of the substance
# Sequence of human ether-à-go-go-related gene (hERG) potassium channel (Q12809 whole entry, looked up): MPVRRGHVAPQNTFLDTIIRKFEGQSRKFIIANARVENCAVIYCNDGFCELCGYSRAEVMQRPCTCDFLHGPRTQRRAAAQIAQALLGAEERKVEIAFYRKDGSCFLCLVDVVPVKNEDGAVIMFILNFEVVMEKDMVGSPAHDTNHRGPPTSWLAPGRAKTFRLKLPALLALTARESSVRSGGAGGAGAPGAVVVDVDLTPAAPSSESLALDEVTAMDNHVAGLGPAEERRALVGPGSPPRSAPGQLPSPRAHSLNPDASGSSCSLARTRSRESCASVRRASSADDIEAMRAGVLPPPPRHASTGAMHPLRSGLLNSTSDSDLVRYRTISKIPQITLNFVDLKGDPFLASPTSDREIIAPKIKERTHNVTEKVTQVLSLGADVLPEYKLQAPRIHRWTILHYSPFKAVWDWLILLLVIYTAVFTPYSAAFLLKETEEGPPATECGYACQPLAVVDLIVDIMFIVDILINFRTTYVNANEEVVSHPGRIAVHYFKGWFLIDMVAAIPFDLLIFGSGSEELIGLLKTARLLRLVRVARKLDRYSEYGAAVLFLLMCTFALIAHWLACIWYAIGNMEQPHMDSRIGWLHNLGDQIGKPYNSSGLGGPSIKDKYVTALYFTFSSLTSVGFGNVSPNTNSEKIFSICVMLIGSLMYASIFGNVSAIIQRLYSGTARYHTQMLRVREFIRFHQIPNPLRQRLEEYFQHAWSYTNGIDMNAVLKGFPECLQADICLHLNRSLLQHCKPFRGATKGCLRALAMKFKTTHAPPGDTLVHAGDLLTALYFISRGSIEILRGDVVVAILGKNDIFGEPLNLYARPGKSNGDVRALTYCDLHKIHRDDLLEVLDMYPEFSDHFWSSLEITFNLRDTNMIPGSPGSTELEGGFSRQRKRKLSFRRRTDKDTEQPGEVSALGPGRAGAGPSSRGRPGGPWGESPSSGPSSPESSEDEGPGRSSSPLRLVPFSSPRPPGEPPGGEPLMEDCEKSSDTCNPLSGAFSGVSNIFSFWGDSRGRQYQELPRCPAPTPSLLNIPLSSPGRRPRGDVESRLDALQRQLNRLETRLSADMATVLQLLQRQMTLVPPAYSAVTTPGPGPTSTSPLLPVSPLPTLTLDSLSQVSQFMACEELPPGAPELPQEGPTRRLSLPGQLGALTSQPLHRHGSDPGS
row,SMILES,"hERG current change (%, negative = inhibition) at 1uM [%]"
1,COCCOc1ccc(C(F)(F)F)cc1NC(=O)c1ccc(C(F)(F)F)cc1,4.7
2,CCOc1cc(C2C3=C(CC(C)(C)CC3=O)N(CCCOC)C3=C2C(=O)CC(C)(C)C3)ccc1O,14
3,Br.CCn1c2c(c(=N)c3ccccc31)CCC2,12
4,Cc1cccn2c(=O)c3cc(C(=O)NC4CCCC4)c(=N)n(CCCN4CCOCC4)c3nc12,-77.5
5,CN(CC1CCN(CCc2cccc(C(F)(F)F)c2)CC1)C(=O)c1ccccc1,-56.1
6,CCN(CC)CCCN1C(=O)CSC1c1ccc([N+](=O)[O-])cc1.Cl (stereo not shown),-74.4
7,COc1ccc(CN2CCN(Cc3ccc(C)cc3)CC2)c(OC)c1.O=C(O)C(=O)O,-18.9
8,CCNc1nc(CSc2ccccc2)nc2sc(C)c(C)c12,6.57
9,COc1cccc(C(=O)N2CCN(CCCc3ccccc3)CC2)c1OC.O=C(O)C(=O)O,-4.87
10,CCOC(=O)c1c(C)[nH]c(C(=O)C(C)OC(=O)c2ccc(NC(=O)CC#N)cc2)c1C (stereo not shown),17.5
11,COc1ccc(Nc2cc(C)nc3ccccc23)cc1.Cl,-15.6
12,Cl.Fc1ccc(C(OCCN2CCN(CCCc3ccccc3)CC2)c2ccc(F)cc2)cc1,-71.3
13,COc1ccc2[nH]c(CN3CCC(CO)(CCOc4ccccc4)CC3)c(C)c2c1,9.37
14,COc1cccc(C(=O)C2CCCN(Cc3cccn3-c3cccnc3)C2)c1 (stereo not shown),-6.89
15,O=C(O)c1ccccc1C(=O)O,4.51
16,COc1ccc(-c2cc(C(=O)N3CCN(c4ccccc4F)CC3)c3ccccc3n2)c(OC)c1,4.75
17,COc1ccccc1N1CCN(CCCCOc2c(OC)cccc2OC)CC1.O=C(O)C(=O)O,-38.6
18,COc1ccc(C2CC(=O)C=C(NCc3ccc4c(c3)OCO4)C2)cc1 (stereo not shown),-32.6
19,COc1ccccc1CNC(=O)C(NS(=O)(=O)c1ccc2c(c1)OCCO2)C(C)C (stereo not shown),6.69
20,Cc1ccc(OCCN2CCCC2)cc1.O=C(O)C(=O)O,7.22
21,COc1ccc(C(=O)NNC(=O)C(=O)NC2CCCCC2)cc1,4.11
22,Cc1cccc(C(=O)NCCC(=O)NCc2ccccc2F)c1,5.88
23,COc1ccc(NC(=O)CN2CCN(CC(=O)Nc3ccc(OC)cc3)CC2)cc1,-85.6
24,O=C(N/C(=C\c1ccc(Cl)cc1)C(=O)N1CCOCC1)c1ccc([N+](=O)[O-])cc1,-88.2
25,CC1(C)Cc2cccc(OCC(=O)N3CCN(c4ccccc4)CC3)c2O1,-2.57
26,CC(OC(=O)c1cccs1)C(=O)NC1CC1 (stereo not shown),7.03
27,O=C(NCC1(N2CCCCC2)CCCCC1)c1cccc(NS(=O)(=O)c2ccccc2)c1,-34

row,SMILES,"hERG current change (%, negative = inhibition) at 1uM [%]"
1,CCOC(=O)C1(CCOc2ccccc2)CCN(Cc2ccc(OC)c(COC)c2)CC1,-77.3
2,O=C(CSc1nc2ccccc2c(=O)n1Cc1ccco1)N1CCCCCC1,-82.8
3,Cc1cc([N+](=O)[O-])nn1CC(=O)NNC(=S)Nc1ccc([N+](=O)[O-])cc1,11.8
4,O=C1C=C(c2ccc3ncccc3c2)C[C@@H](c2ccc3c(c2)OCO3)C1,9.3
5,Cc1cc(C(=O)CN2C(=O)NC3(CCCCC3)C2=O)c(C)n1-c1ccc2c(c1)OCO2,5.94
6,CSc1nc(NCc2ccco2)c2c3c(sc2n1)CN(C)CC3,-38.8
7,CCOc1ccccc1Nc1nc(N)nc(CSc2nncn2C)n1,9.75
8,O=C(Nc1ccnn1C1CCN(Cc2cccc(O)c2)CC1)C1CCCC1,-14.2
9,O=C(COc1ccc(Cl)cc1)Nc1ccc(Cl)cn1,-2
10,O=C(CCN1CCOCC1)NCC(=O)Nc1ccc(Br)cc1C(=O)c1ccccc1,-17.6
11,O=C(O)c1ccc(NS(=O)(=O)c2cc(Cl)ccc2Cl)cc1O,4.19
12,Cc1ccc(NC(=O)CSCC(=O)Nc2ccc(S(=O)(=O)N3CCOCC3)cc2)cc1,11.4
13,N=c1c(C(=O)NC2CCCC2)cc2c(=O)n3ccccc3nc2n1CCN1CCOCC1,-94.2
14,CN(C)CCCN(C(=O)c1ccc(C(=O)c2ccccc2)cc1)c1nc2c(F)cccc2s1,-1.61
15,COc1ccc(N=C2SC(C(=O)O)CC(=O)N2Cc2ccc(OC)c(OC)c2)cc1 (stereo not shown),10.8
16,COc1ccc(C(=O)c2coc3ccc(O)c(CN(C)C)c23)cc1,-29.3
17,Cc1ccc(CC(=O)N2CCN(c3ccc([N+](=O)[O-])cc3)CC2)cc1,-30.4
18,CCCCCCCN1C2=NCCN2c2ccccc21.Cl,-60.7
19,c1ccc(-c2oc3ncnc(NCCCN4CCOCC4)c3c2-c2ccccc2)cc1,0.244
20,Cc1cc(C)cc(NC(=O)C(c2ccccc2)N2CCCC2)c1 (stereo not shown),12.6
21,Cc1ccc(CSc2ccc3nnc(-c4cccnc4)n3n2)cc1,-70.6
22,CCN(CC)CC(=O)N1CCCC(C(=O)c2ccccc2OC)C1 (stereo not shown),6.77
23,CCn1nc(C(=O)NNC(=O)c2ccccc2OCc2c(C)noc2C)c2ccccc2c1=O,9.55
24,CCN(CC)C(=O)C1CCN(S(=O)(=O)c2ccc3oc4ccccc4c3c2)CC1,16.7
25,COC(=O)c1[nH]c2ccc(Cl)cc2c1NC(=O)CCN1CCOCC1,9.37
26,COc1cc2c(cc1OC)CN(Cc1cc(=O)n3c(-c4ccccc4)csc3n1)CC2,14.9
27,N=c1c(S(=O)(=O)c2ccccc2)cc2c(=O)n3ccccc3nc2n1C1CCCC1,8.93

row,SMILES,"hERG current change (%, negative = inhibition) at 1uM [%]"
1,COc1ccc(NC(=O)CN2CCN(CC(=O)Nc3ccccc3Cl)CC2)cc1,-79.3
2,CC(C)CC(=O)Nc1ccc(C(=O)NNC(=O)C(c2ccccc2)c2ccccc2)cc1,12.2
3,Cc1ccc(C(=O)NCCCN2CCN(CCCNC(=O)c3ccc(C)cc3)CC2)cc1,-36.5
4,CN1/C(=C\C=Nc2ccccc2)C(C)(C)c2ccccc21,-65
5,O=C(Nc1cccc(-c2cccc(F)c2)c1)C1CCN(C2CCOCC2)CC1,-67.8
6,CC(C)CN1CCC(=O)N([C@H](CSc2ccc(Br)cc2)c2ccccc2)CC1,-21.5
7,Cc1ccc(-c2cc(-c3ccc(C)cc3)[n+](-c3ccccc3)c(-c3ccc(C)cc3)c2)cc1.[O-][Cl+3]([O-])([O-])[O-],-77.3
8,CC[n+]1ccc(C(=O)NCc2ccccc2)cc1.[Cl-],12.3
9,CNc1cccc2c1C(=O)c1ccccc1C2=O,5.62
10,COc1ccc(OC)c(C(=O)c2coc3ccc(O)c(CN(C)C)c23)c1.Cl,9.87
11,Cc1ccccc1OCC(=O)Nc1ccccc1C(=O)NC1CC1,8.41
12,CCOc1ccc(C2=CSC3=NCCN23)cc1[N+](=O)[O-],-61
13,COc1ccc2oc(=O)cc(CN3CCOCC3)c2c1,10.4
14,O=C(CCn1c(=O)c2sccc2n(Cc2cc(=O)n3ccccc3n2)c1=O)NCc1ccco1,-25.1
15,COc1ccc(OCC(O)Cn2c(=N)n(CCN3CCOCC3)c3ccccc32)cc1.Cl (stereo not shown),-10.5
16,CCOCCCN(C)C1CCN(C(=O)c2oc3ccccc3c2NC(=O)Cc2ccc([N+](=O)[O-])cc2)CC1,-89.1
17,CCc1nnc(NC(=O)C2CCCN2C(=O)Nc2ccc(C)cc2)s1 (stereo not shown),8.89
18,COc1ccccc1N1CCN(CCCCOc2cccc3ccccc23)CC1.Cl,9.44
19,CCC(=O)/C=C1/Sc2ccccc2N1CC,10.1
20,COc1ccc(CN2CCC(n3nccc3NC(=O)C3CCCC3)CC2)cc1,-47.4
21,COc1cccc(CN2CCC(N(CCc3ccccc3)Cc3ccccc3)CC2)c1OC.O=C(O)C(=O)O,0.877
22,Cc1ccc(NC(=O)CCn2nc(C)cc2C)c(C)c1,8.75
23,COc1ccccc1N1CCN(CCN(C(=O)C2CCCCC2)c2ccccn2)CC1.O=C(O)/C=C\C(=O)O,4.2
24,COc1ccccc1-c1nnc2sc(-c3cc4ccccc4o3)nn12,-0.794
25,COc1ccc(OCC(=O)N/N=C(\C)CC(=O)Nc2ccc(OC)cc2[N+](=O)[O-])cc1,-61.8
